Test results taken from PubChem BioAssay AID1159580 (chemical genetic matrix, 2015).
In all, about 5,500 compounds went through this assay and about 2,000 (36%) were called active. Another 18% or so got no clear call; they are omitted. The list shows a part of the results. A number with no mark means an inactive call. Rule as the data show it: active = normalized growth mostly below about 0.91 (no sharp cut-off); inconclusive = no clear call, values can overlap the other calls; inactive = mostly above about 0.92.

Assay: chemical genetic growth profiling, strain panel (AID 1159580);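 also: tested at 20 µM; growth read once vehicle control cultures reached saturation at 30 °C; 1 = growth at the plate median or of vehicle wells; lower values mean less growth of the strain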
Conditions: growth OD

With `CCOP(=S)(OCC)SCSP(=S)(OCC)OCC` the normalized growth (S. cerevisiae deletion strains, locus YAL013W, strain DEP1, active compounds read low) was 0.993, the normalized growth (S. cerevisiae deletion strains, locus YBR021W, strain FUR4, active compounds read low) was 1 and the normalized growth (S. cerevisiae deletion strains, locus YBR229C, strain ROT2, active compounds read low) was 0.961. For the same molecule, the normalized growth (S. cerevisiae deletion strains, locus YCL029C, strain bik1, active compounds read low) was 0.978, the normalized growth (S. cerevisiae deletion strains, locus YDL035C, strain GPR1, active compounds read low) was 0.956 and the normalized growth (S. cerevisiae deletion strains, locus YDL074C, strain BRE1, active compounds read low) was 0.89. For the same molecule, the normalized growth (S. cerevisiae deletion strains, locus YDL101C, strain DUN1, active compounds read low) was 0.97, the normalized growth (S. cerevisiae deletion strains, locus YDL134C, strain PPH21, active compounds read low) was 0.986 and the normalized growth (S. cerevisiae deletion strains, locus YDL185W, strain tfp1, active compounds read low) was 0.957. It also gave a normalized growth (S. cerevisiae deletion strains, locus YDL192W, strain arf1, active compounds read low) of 0.979, a normalized growth (S. cerevisiae deletion strains, locus YDR101C, strain arx1, active compounds read low) of 0.989 and a normalized growth (S. cerevisiae deletion strains, locus YDR150W, strain NUM1, active compounds read low) of 0.984. For the same molecule, the normalized growth (S. cerevisiae deletion strains, locus YDR162C, strain NBP2, active compounds read low) was 0.806 (active), the normalized growth (S. cerevisiae deletion strains, locus YDR318W, strain mcm21, active compounds read low) was 0.981 and the normalized growth (S. cerevisiae deletion strains, locus YDR388W, active compounds read low) was 0.994. For the same molecule, the normalized growth (S. cerevisiae deletion strains, locus YDR502C, strain sam2, active compounds read low) was 0.99, the normalized growth (S. cerevisiae deletion strains, locus YEL061C, strain CIN8, active compounds read low) was 0.995 and the normalized growth (S. cerevisiae deletion strains, locus YER110C, active compounds read low) was 0.987. The normalized growth (S. cerevisiae deletion strains, locus YER155C, strain BEM2, active compounds read low) was 1.01, the normalized growth (S. cerevisiae deletion strains, locus YER167W, strain BCK2, active compounds read low) was 0.972 and the normalized growth (S. cerevisiae deletion strains, locus YGL078C, strain dbp3, active compounds read low) was 0.984. For the same molecule, the normalized growth (S. cerevisiae deletion strains, locus YGL086W, strain mad1, active compounds read low) was 1, the normalized growth (S. cerevisiae deletion strains, locus YGL248W, strain PDE1, active compounds read low) was 0.946 and the normalized growth (S. cerevisiae deletion strains, locus YGR078C, strain PAC10, active compounds read low) was 0.969. It also gave a normalized growth (S. cerevisiae deletion strains, locus YGR135W, strain pre9, active compounds read low) of 0.981, a normalized growth (S. cerevisiae deletion strains, locus YGR229C, strain SMI1, active compounds read low) of 0.908 and a normalized growth (S. cerevisiae deletion strains, locus YGR252W, strain gcn5, active compounds read low) of 0.954. For the same molecule, the normalized growth (S. cerevisiae deletion strains, locus YHR030C, strain SLT2, active compounds read low) was 1.01, the normalized growth (S. cerevisiae deletion strains, locus YHR079C, strain IRE1 (second series), active compounds read low) was 0.989 and the normalized growth (S. cerevisiae deletion strains, locus YHR094C, strain hxt1, active compounds read low) was 0.999. The normalized growth (S. cerevisiae deletion strains, locus YHR129C, strain ARP1, active compounds read low) was 0.969, the normalized growth (S. cerevisiae deletion strains, locus YHR200W, strain rpn10, active compounds read low) was 0.995 and the normalized growth (S. cerevisiae deletion strains, locus YIL066C, strain RNR3, active compounds read low) was 0.94. For the same molecule, the normalized growth (S. cerevisiae deletion strains, locus YIL073C, strain SPO22, active compounds read low) was 0.907, the normalized growth (S. cerevisiae deletion strains, locus YIL125W, strain kgd1, active compounds read low) was 0.981 and the normalized growth (S. cerevisiae deletion strains, locus YIR030C, strain dcg1, active compounds read low) was 0.984. It also gave a normalized growth (S. cerevisiae deletion strains, locus YJL095W, strain BCK1, active compounds read low) of 0.964, a normalized growth (S. cerevisiae deletion strains, locus YJL134W, strain LCB3, active compounds read low) of 0.988 and a normalized growth (S. cerevisiae deletion strains, locus YJL168C, strain set2, active compounds read low) of 0.984. The normalized growth (S. cerevisiae deletion strains, locus YJL187C, strain SWE1 (second series), active compounds read low) was 0.984, the normalized growth (S. cerevisiae deletion strains, locus YJR043C, strain POL32, active compounds read low) was 0.984 and the normalized growth (S. cerevisiae deletion strains, locus YJR075W, strain HOC1, active compounds read low) was 0.928. For the same molecule, the normalized growth (S. cerevisiae deletion strains, locus YKL009W, strain mrt4, active compounds read low) was 0.946, the normalized growth (S. cerevisiae deletion strains, locus YKL068W, active compounds read low) was 0.993 and the normalized growth (S. cerevisiae deletion strains, locus YKL085W, strain MDH1 (second series), active compounds read low) was 0.984. It also gave a normalized growth (S. cerevisiae deletion strains, locus YKL085W, strain MDH1, active compounds read low) of 0.984, a normalized growth (S. cerevisiae deletion strains, locus YKL190W, strain CNB1, active compounds read low) of 1 and a normalized growth (S. cerevisiae deletion strains, locus YKR001C, strain vps1, active compounds read low) of 0.978. The normalized growth (S. cerevisiae deletion strains, locus YLR039C, strain RIC1, active compounds read low) was 0.868, the normalized growth (S. cerevisiae deletion strains, locus YLR058C, strain SHM2, active compounds read low) was 0.982 and the normalized growth (S. cerevisiae deletion strains, locus YLR102C, strain apc9, active compounds read low) was 0.983. The normalized growth (S. cerevisiae deletion strains, locus YLR262C, strain YPT6, active compounds read low) was 0.829, the normalized growth (S. cerevisiae deletion strains, locus YLR268W, strain sec22, active compounds read low) was 0.981 and the normalized growth (S. cerevisiae deletion strains, locus YLR330W, strain CHS5, active compounds read low) was 0.992. For the same molecule, the normalized growth (S. cerevisiae deletion strains, locus YLR342W, strain FKS1 (second series), active compounds read low) was 0.996, the normalized growth (S. cerevisiae deletion strains, locus YLR371W, strain rom2, active compounds read low) was 0.985 and the normalized growth (S. cerevisiae deletion strains, locus YLR418C, strain cdc73, active compounds read low) was 0.932. It also gave a normalized growth (S. cerevisiae deletion strains, locus YML016C, strain PPZ1, active compounds read low) of 0.988, a normalized growth (S. cerevisiae deletion strains, locus YML032C, strain rad52, active compounds read low) of 0.989 and a normalized growth (S. cerevisiae deletion strains, locus YML124C, strain tub3, active compounds read low) of 0.996. It also gave a normalized growth (S. cerevisiae deletion strains, locus YMR078C, strain ctf18, active compounds read low) of 0.997, a normalized growth (S. cerevisiae deletion strains, locus YMR223W, strain ubp8, active compounds read low) of 0.98 and a normalized growth (S. cerevisiae deletion strains, locus YMR263W, strain SAP30, active compounds read low) of 0.981. For the same molecule, the normalized growth (S. cerevisiae deletion strains, locus YMR307W, strain GAS1, active compounds read low) was 0.954, the normalized growth (S. cerevisiae deletion strains, locus YNL067W, strain RPL9B, active compounds read low) was 0.971 and the normalized growth (S. cerevisiae deletion strains, locus YNL128W, strain TEP1, active compounds read low) was 0.918. The normalized growth (S. cerevisiae deletion strains, locus YNL153C, strain GIM3, active compounds read low) was 0.987, the normalized growth (S. cerevisiae deletion strains, locus YNL233W, strain BNI4, active compounds read low) was 0.982 and the normalized growth (S. cerevisiae deletion strains, locus YNL250W, strain rad50, active compounds read low) was 0.982. The normalized growth (S. cerevisiae deletion strains, locus YNL271C, strain bni1, active compounds read low) was 0.991, the normalized growth (S. cerevisiae deletion strains, locus YNL298W, strain CLA4, active compounds read low) was 0.979 and the normalized growth (S. cerevisiae deletion strains, locus YNL307C, strain MCK1, active compounds read low) was 0.987. It also gave a normalized growth (S. cerevisiae deletion strains, locus YNL322C, strain KRE1, active compounds read low) of 0.981, a normalized growth (S. cerevisiae deletion strains, locus YNR052C, strain pop2, active compounds read low) of 0.986 and a normalized growth (S. cerevisiae deletion strains, locus YOL006C, strain TOP1, active compounds read low) of 0.788. The normalized growth (S. cerevisiae deletion strains, locus YOL012C, strain htz1) was 1.08, the normalized growth (S. cerevisiae deletion strains, locus YOL147C, strain pex11, active compounds read low) was 1.01 and the normalized growth (S. cerevisiae deletion strains, locus YOR061W, strain CKA2, active compounds read low) was 0.964. It also gave a normalized growth (S. cerevisiae deletion strains, locus YOR069W, strain VPS5, active compounds read low) of 0.995, a normalized growth (S. cerevisiae deletion strains, locus YOR136W, strain idh2, active compounds read low) of 0.988 and a normalized growth (S. cerevisiae deletion strains, locus YOR144C, strain elg1, active compounds read low) of 0.989. For the same molecule, the normalized growth (S. cerevisiae deletion strains, locus YOR184W, strain ser1, active compounds read low) was 0.968, the normalized growth (S. cerevisiae deletion strains, locus YOR316C, strain cot1, active compounds read low) was 0.969 and the normalized growth (S. cerevisiae deletion strains, locus YPL055C, strain LGE1, active compounds read low) was 0.914. For the same molecule, the normalized growth (S. cerevisiae deletion strains, locus YPL241C, strain CIN2, active compounds read low) was 0.989, the normalized growth (S. cerevisiae deletion strains, locus YPR119W, strain clb2, active compounds read low) was 0.993 and the normalized growth (S. cerevisiae deletion strains, locus YPR141C, strain kar3, active compounds read low) was 0.949. For the same molecule, the normalized growth (S. cerevisiae deletion strains, locus YPR163C, strain tif3, active compounds read low) was 0.994, the normalized growth (S. cerevisiae deletion strains, locus YPR167C, strain met16, active compounds read low) was 0.979 and the normalized growth (S. cerevisiae deletion strains, strain wtn01, active compounds read low) was 0.981. It also gave a normalized growth (S. cerevisiae strains, strain wild type, active compounds read low) of 0.982.
